Bioassay records: PubChem BioAssay, National Center for Advancing Translational Sciences (NCATS)
The list is not random: actives were taken first. Their share in the collection is about 8.8%.
HT1080-NT tox = kills 2HG-producing HT-1080-NT fibrosarcoma cells; HT-1080-NT fibrosarcoma viability, CellTiter-Glo ATP luminescence, 48 h; Potency, µM (doses to about 46.1 µM), actives largely listed as cytotoxic; actives 1.6% (n = 360,000); AID 686970;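 also: NT is the 2HG producing partner of a matched IDH1 knockdown line; nearly all actives have a fitted effect of over 55% in size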
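Toxicity toward the 2HG-producing NT line was scored as %Activity, normalised to DMSO and no-cell wells, from CellTiter-Glo luminescence after 48 hours' treatment.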
KB-3-1 cytotox = kills parental KB-3-1 adenocarcinoma cells | KB-3-1 viability, CellTiter-Glo ATP luminescence, 72 h | Potency, µM (series often up to 46.1 µM), actives largely listed as cytotoxic | actives 1.4% (n = 400,000) | AID 1347075; also: nearly all actives have a fitted effect of over 60% in size
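Viability of parental KB-3-1 cells, measured by CellTiter-Glo luminescence, followed a 72 h incubation at 37 °C with pinned compounds in phenol-red-free DMEM containing 10% FBS.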
IL1B secr inh = inflammasome signaling inhibition, IL-1 beta readout | THP-1 LPS/ATP IL-1B secretion, AlphaLISA, 16 h; hits give low values | activity change, % at 57.5 µM | actives 4.7% (n = 360,000); in the data active = activity change below about -50%; inconclusive = mostly about -30% to -49%
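THP-1 cells pretreated 1 hr with compounds (up to 57.5 uM final), then stimulated with LPS (250 ng/mL final) plus ATP (1.25 mM final); secreted IL-1B measured by AlphaLISA after 16 hr, decreased signal indicating inhibition.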
KB-V1 cytotox = KB-V1 MDR subline cytotoxicity; actives 3.4% (n = 400,000); AID 1347076; KB-V1 MDR cells viability, CellTiter-Glo, 72 h; Potency, µM (doses to about 46.1 µM), actives largely listed as cytotoxic; also: nearly all actives have a fitted effect of over 60% in size
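In this primary screen, KB-V1 cells overexpressing P-gp are incubated with library compounds (lowest to highest concentration) for 72 h at 37 degrees C before a luminescent ATP viability read.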
HT1080 IDH1KD tx = kills HT-1080 cells with IDH1 knockdown; HT-1080 IDH1 knockdown viability, ATP luminescence, 48 h; Potency, µM (series often up to 46.1 µM), hits mostly cytotoxic; actives 2% (n = 360,000); AID 686971
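Cytotoxicity counter-line: IDH1KD HT-1080, 48 h, CellTiter-Glo. Curves classed by r2, magnitude and activity.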
A number is an active result. Unless noted, calls follow the shape of the dose curve; as a rule, active = well fitted curve in the direction sought with a large enough effect; inconclusive = small, poorly fitted or top-dose-only effect, or another doubt; inactive = no such curve, though single readings can be large; an effect the other way counts as inactive or inconclusive.

How did N#CC1=C(SCC(=O)c2cc3ccccc3oc2=O)NC(=O)C(C#N)C12CCCC2 (stereo not drawn) do in these assays?
HT1080-NT tox: inactive; KB-3-1 cytotox: inactive; IL1B secr inh: inactive; KB-V1 cytotox: inactive; HT1080 IDH1KD tx: inactive

Results for COc1ccc(OCC(=O)NC2CCCc3ccccc32)cc1 (stereo not drawn) ?
HT1080-NT tox: inactive; KB-3-1 cytotox: inactive; IL1B secr inh: -87; KB-V1 cytotox: inactive; HT1080 IDH1KD tx: inactive

Results for CCN(CC)CC(C)(C)C(=O)/C=C/c1ccc(/C=C/C(=O)C(C)(C)CN(CC)CC)cc1 ?
HT1080-NT tox: 5.8µM; KB-3-1 cytotox: inconclusive; IL1B secr inh: inactive; KB-V1 cytotox: inactive; HT1080 IDH1KD tx: 1.6µM

What do the screens show for `CCc1noc(C)c1C(=O)Nc1cccc2ncccc12`?
HT1080-NT tox: inactive; KB-3-1 cytotox: inactive; IL1B secr inh: inactive; KB-V1 cytotox: inactive; HT1080 IDH1KD tx: inactive

How did COc1cc(NC(=O)c2c(-c3ccc(C)cc3)nnc3ccccc23)cc(OC)c1OC do in these assays?
KB-3-1 cytotox: inactive; KB-V1 cytotox: inactive

What do the screens show for `CCOc1ccc(NC(=O)CSc2nccn2-c2cccc(C)c2C)cc1`?
KB-3-1 cytotox: inconclusive; KB-V1 cytotox: inactive

Results for CCN1CCN(c2ccc(S(=O)(=O)N3CCCCC3)cc2NC(=O)Cc2ccc(OC)cc2)CC1 ?
HT1080-NT tox: inconclusive; KB-3-1 cytotox: inactive; IL1B secr inh: -80; KB-V1 cytotox: inactive; HT1080 IDH1KD tx: inconclusive

Results for CC(C)C(=O)Nc1nc2c(ncn2[C@H]2CC(O)[C@@H](CO)O2)c(=O)[nH]1 (stereo partly drawn) ?
KB-3-1 cytotox: inconclusive; KB-V1 cytotox: inactive

What do the screens show for `COc1ccc(CNC(=O)c2cccc3c(-c4ccc(F)c(F)c4)coc23)cc1OC`?
HT1080-NT tox: inconclusive; KB-3-1 cytotox: inactive; IL1B secr inh: inactive; KB-V1 cytotox: inactive; HT1080 IDH1KD tx: 16.4µM

Results for CCOC(=O)c1sc(NC(=O)CCN2CCN(CC)CC2)c(C(=O)OCC)c1C ?
HT1080-NT tox: 23.1µM; KB-3-1 cytotox: inactive; IL1B secr inh: -214.9; KB-V1 cytotox: inactive; HT1080 IDH1KD tx: 18.4µM

How did c1ccc(COc2ncnc3c2ncn3CCCN2CCN(Cc3cccc4ccccc34)CC2)cc1 do in these assays?
HT1080-NT tox: 16.4µM; KB-3-1 cytotox: 14.6µM; IL1B secr inh: inactive; KB-V1 cytotox: inconclusive; HT1080 IDH1KD tx: inconclusive

Results for CC1(C(=O)NCc2ccccc2)CSCC(=O)N1Cc1cccc(C(F)(F)F)c1 (stereo not drawn) ?
HT1080-NT tox: inactive; KB-3-1 cytotox: inactive; IL1B secr inh: inactive; KB-V1 cytotox: inconclusive; HT1080 IDH1KD tx: inactive

Results for O=C(O)CC/C(=N\Nc1ccc([N+](=O)[O-])cc1S(=O)(=O)N1CCOCC1)c1cccs1 ?
HT1080-NT tox: inactive; KB-3-1 cytotox: inactive; IL1B secr inh: inactive; KB-V1 cytotox: inactive; HT1080 IDH1KD tx: inactive

How did CCOC(=O)C1(CCOc2ccccc2)CCN(Cc2ccc(C)o2)CC1 do in these assays?
HT1080-NT tox: inactive; KB-3-1 cytotox: inactive; IL1B secr inh: inactive; KB-V1 cytotox: inconclusive; HT1080 IDH1KD tx: inactive

How did Cc1ccc(C(=O)c2cn(Cc3cccc(C)c3)c3nc(C)ccc3c2=O)cc1 do in these assays?
KB-3-1 cytotox: inactive; KB-V1 cytotox: inactive

Results for NC(CCc1ccccc1)c1csc(Nc2ccccn2)n1 (stereo not drawn) ?
HT1080-NT tox: inconclusive; KB-3-1 cytotox: inactive; IL1B secr inh: inconclusive; KB-V1 cytotox: inconclusive; HT1080 IDH1KD tx: 16µM

What do the screens show for `OCCN(CCO)c1nc2ccccc2[nH]1`?
HT1080-NT tox: inactive; KB-3-1 cytotox: inactive; IL1B secr inh: inactive; KB-V1 cytotox: inactive; HT1080 IDH1KD tx: inactive

What do the screens show for `O=C(c1cnc(N2CCCCC2)c2ccccc12)N1CCN(c2ccc(F)cc2)CC1`?
KB-3-1 cytotox: inactive; KB-V1 cytotox: inconclusive

Results for Cc1ccc(C(=O)N2C(CC(=O)Nc3ccc(Cl)cc3)C(=O)NC3CCCCC32)cc1 (stereo not drawn) ?
HT1080-NT tox: 5.8µM; KB-3-1 cytotox: inconclusive; IL1B secr inh: inactive; KB-V1 cytotox: inconclusive; HT1080 IDH1KD tx: 5.17µM

What do the screens show for `O=[N+]([O-])c1ccc(N2CCN(S(=O)(=O)c3ccccc3)CC2)cc1`?
HT1080-NT tox: inactive; KB-3-1 cytotox: inconclusive; IL1B secr inh: inactive; KB-V1 cytotox: 4.6µM; HT1080 IDH1KD tx: inactive

How did O=c1[nH]c(=S)[nH]c2c1C(c1ccc(Br)cc1)c1c([nH]c(=S)[nH]c1=O)O2 do in these assays?
HT1080-NT tox: inactive; KB-3-1 cytotox: inactive; IL1B secr inh: inactive; KB-V1 cytotox: inactive; HT1080 IDH1KD tx: inactive

Results for Cc1ccc(NC(=O)CSc2nnc(-c3cccs3)n2Cc2ccco2)cc1 ?
HT1080-NT tox: inactive; KB-3-1 cytotox: inactive; IL1B secr inh: inactive; KB-V1 cytotox: inactive; HT1080 IDH1KD tx: inactive

How did O=C(COc1ccccc1F)OCc1cc(=O)n2nc(-c3cccs3)sc2n1 do in these assays?
KB-3-1 cytotox: inactive; KB-V1 cytotox: inactive

What do the screens show for `COc1cc(C(=O)Nc2nc(-c3ccc(Cl)cc3)c(C)s2)ccc1OCC(=O)Nc1ccc(F)cc1`?
HT1080-NT tox: inconclusive; KB-3-1 cytotox: 13µM; IL1B secr inh: inactive; KB-V1 cytotox: inconclusive; HT1080 IDH1KD tx: inconclusive

Results for CCOC(=O)c1c(C)[nH]c(C)c1C(=O)COC(=O)/C=C/c1ccc(OC)cc1 ?
HT1080-NT tox: inconclusive; KB-3-1 cytotox: inconclusive; IL1B secr inh: inactive; KB-V1 cytotox: 13µM; HT1080 IDH1KD tx: 14.6µM

How did O=C(N/N=C/c1cc(Br)ccc1O)c1ccccc1Cl do in these assays?
HT1080-NT tox: inconclusive; KB-3-1 cytotox: inconclusive; IL1B secr inh: inactive; KB-V1 cytotox: inconclusive; HT1080 IDH1KD tx: 16µM

What do the screens show for `CC(=O)c1ccc(NC(=O)N2CCN(c3cccc(Cl)c3)CC2)cc1`?
HT1080-NT tox: inactive; KB-3-1 cytotox: inactive; IL1B secr inh: inactive; KB-V1 cytotox: 23µM; HT1080 IDH1KD tx: inactive

What do the screens show for `CCN(c1ccccc1)S(=O)(=O)c1ccc(Cl)c(NC(=O)CSc2n[nH]c(N)n2)c1`?
HT1080-NT tox: inactive; KB-3-1 cytotox: inactive; IL1B secr inh: inactive; KB-V1 cytotox: inactive; HT1080 IDH1KD tx: inactive

What do the screens show for `CC(=O)Nc1ccc(Nc2c([N+](=O)[O-])c(=O)n(-c3ccccc3)c3ccccc23)cc1`?
HT1080-NT tox: inactive; KB-3-1 cytotox: inactive; IL1B secr inh: inactive; KB-V1 cytotox: inactive; HT1080 IDH1KD tx: inactive

What do the screens show for `CCOC(=O)CCCCC(=O)c1[nH]c(=O)[nH]c1Cn1cnc2ccccc21`?
HT1080-NT tox: inactive; KB-3-1 cytotox: inactive; IL1B secr inh: -54; KB-V1 cytotox: inactive; HT1080 IDH1KD tx: inactive
